Out of some 200,000 compounds screened, about 4,500 (2.2%) were called active. Another 12% or so got no clear call; they are omitted. The full list was thinned out, with actives kept by preference. Unmarked numbers belong to inactive results. Calls come from the whole dose curve; as a rule, active = well fitted inhibition curve with a large enough effect; inconclusive = small, poorly fitted or top-dose-only effect, or effect the other way; inactive = flat fitted curve, though single readings scatter.
molecular target: Cruzipain (Trypanosoma cruzi) (UniProt P25779); experiment: qHTS Assay for Promiscuous and Specific Inhibitors of Cruzain (without detergent); conditions: purified cruzain, Z-FR-AMC fluorescence, no detergent; note: nearly all actives have a fitted effect of over 40% in size;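 for max response, negative = inhibition: plate controls were enzyme without inhibitor for no effect and buffer without enzyme for full effect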
Method in brief: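 Detergent-free condition (0.00005% Triton X-100) in acetate buffer pH 5.5 with DTT. 1.5 nM enzyme and compound were pre-mixed 15 min, then 2 uM Z-FR-AMC substrate added; reaction progress from fluorescence change between first and third reads (60 s).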
Potency is the fitted concentration of half-maximal effect.

Sequence of Cruzipain (Trypanosoma cruzi) (P25779 123-467 limits assumed): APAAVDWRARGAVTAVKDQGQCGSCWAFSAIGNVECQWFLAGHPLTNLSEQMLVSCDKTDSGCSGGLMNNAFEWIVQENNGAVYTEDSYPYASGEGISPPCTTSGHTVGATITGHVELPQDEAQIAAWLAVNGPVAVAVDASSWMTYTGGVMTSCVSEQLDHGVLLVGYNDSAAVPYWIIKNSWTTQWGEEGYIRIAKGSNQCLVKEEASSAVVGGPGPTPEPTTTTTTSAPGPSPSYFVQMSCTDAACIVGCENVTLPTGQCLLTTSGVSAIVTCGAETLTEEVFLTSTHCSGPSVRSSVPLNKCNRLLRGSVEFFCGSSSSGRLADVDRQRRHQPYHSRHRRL

SMILES	max response, negative = inhibition [%]	Potency
COc1ccc(C2CC(c3ccccc3)=NN2C(=O)CSc2nccc(=O)[nH]2)cc1 (centres undefined)	-19	
Cc1ccc(-n2c(C)cc(/C=N/Nc3ccc([N+](=O)[O-])cn3)c2C)c(C)c1		3.98 µM (active)
CCc1nnc(NC(=O)c2cccs2)s1	-8.43	
COc1cc2nc(SCc3ccc(F)cc3)n3nc(CCn4c(C)nc5ccccc54)nc3c2cc1OC	-7.57	
O=S(=O)(NCC(c1ccco1)N1CCOCC1)c1cc(F)ccc1F (centres undefined)	-1.04	
CC(C)(C)n1nnnc1C(c1ccc(Cl)cc1)N1CCSCC1 (centres undefined)	-17.6	
CC1CCc2noc(NC(=O)c3ccc([N+](=O)[O-])cc3)c2C1 (centres undefined)	3.94	
O=C(Nc1nnc(S(=O)(=O)N2CCCCCC2)s1)c1cccc(Br)c1	6.01	
COc1ccc(CCNC(=O)CCCCn2c(=O)c3ccccc3n(Cc3ccccc3)c2=O)cc1OC	-0.815	
Cc1nc(C)c(-c2csc(NCCc3ccccc3)n2)s1	-11.5	
Cc1ccccc1NC(=O)c1ccc(COc2ccc3c(C)cc(=O)oc3c2)cc1		10 µM (active)
O=C(Nc1ccc2c(c1)OCO2)c1cc(-c2cccc(Cl)c2)on1	-7.12	
CCOC(=O)c1ccc(COC(=O)c2cc(=O)[nH]c3ccccc23)o1	-5.71	
O=C(NCc1ccccc1Cl)c1cccn1-c1nnc(N2CCCCC2)s1	-7.04	
CC(C)=C(NC(=O)c1ccco1)C(=O)NCCc1nc2ccccc2[nH]1	-27.9	
CCCCN(CC)C(=O)c1c[nH]c2ccc(S(=O)(=O)Nc3cccc(OC)c3)cc2c1=O	-1.35	
COCCNC(=O)CCCN1C(=O)c2ccccc2Sc2ncccc21	15.3	
COc1cc2c(cc1OC)C(Nc1ccc(S(N)(=O)=O)cc1)=NC(C)(C)C2	5.29	
Cc1ccc(NC(=S)NC(=O)/C=C/c2ccc(Cl)cc2)cc1		10 µM (active)
CCOc1ccc(CNC(=O)CCC(=O)N2CCSc3ccccc32)cc1	1.55	

SMILES	max response, negative = inhibition [%]	Potency
O=c1cc(-c2ccccc2)n2c(SCc3ccccc3)nnc2[nH]1	-3.24	
Cn1c(=O)n(C)c2cc(NS(=O)(=O)c3ccc(F)cc3)ccc21	-10.1	
CCOc1ccc(Nc2nc3c(S(=O)(=O)c4cccc(Cl)c4)nnn3c3ccsc23)cc1	3.27	
O=C(c1ccc(Br)cc1)N(Cc1cccs1)c1ccc(F)cc1	11.6	
COc1cc2c(cc1/C=C1/NC(=O)N(c3ccccc3)C1=O)OCO2	-27.8	
O=C(Cn1nc(Cc2cccnc2)c2ccccc2c1=O)N1CCN(c2ccccc2F)CC1	-3.19	
CC(=O)c1ccc(N2CCN(c3nc4c(S(=O)(=O)c5ccccc5)nnn4c4ccc(Cl)cc34)CC2)cc1	0.808	
CCOc1ccccc1NC(=O)Cn1nnc(C(=O)Nc2ccc(C)c(C)c2)c1N	0.467	
Cc1ccccc1-c1nc(SCC(=O)N(C)c2ccccc2)c2c(=O)n(C)c(=O)n(C)c2n1	8.08	
CC(=O)COc1ccc2c(-c3ccccc3)cc(=O)oc2c1	2.99	
COc1ccc(C)cc1Nc1nc2ccccc2c2nnc(C)n12	-0.388	
CCOc1ccccc1NC(=O)Cn1c(=O)n(Cc2ccco2)c(=O)c2sc3ccccc3c21	-0.26	
COc1ccccc1CNC(=O)C(Cc1ccccc1)NS(=O)(=O)c1ccc2c(c1)oc(=O)n2C (centres undefined)	-15.4	
CCCCCCC(=O)Nc1nc(C)c(-c2csc(Nc3cccc(OC)c3)n2)s1		10 µM (active)
O=C(Nc1ccc2c(c1)CCC2)c1cccc(S(=O)(=O)Nc2ccccc2Cl)c1	-19.6	
CCCCN(C)CCCNC(=O)CN1N=C(c2ccc(OC)cc2)CCC1=O	2.7	
O=C(CSc1nc(C2CC2)nc2ccccc12)Nc1ccc2c(c1)OCCO2	2.26	
O=C(NCCc1ccccc1)c1ccc2c(c1)N(Cc1ccccc1)C(=O)c1ccccc1S2(=O)=O		20 µM (active)
COc1ccccc1-c1noc(CSc2nnc(-c3ccccc3)n2-c2ccc(C)c(C)c2)n1	-9.67	
CCc1nn(CCCC(=O)NCc2ccccc2OC)c(=O)c2cc3occc3n12	-6.49	

SMILES	max response, negative = inhibition [%]	Potency
CCn1c(C)c(C)c2cc(C(=O)NCCc3cc(OC)ccc3OC)ccc21	3.29	
CCc1ccc(NC(=O)N2CCN(C(=O)c3nsc4ccccc34)CC2)cc1	-5.87	
O=C(COc1ccccc1)NCCc1nc2ccccc2[nH]1		1 µM (active)
COc1cccc2c1cc1c(=O)n(CC(=O)N3CCN(c4ccccc4)CC3)nc(C)n12	-2.78	
Cc1ccc(NC(=O)NC(C)c2c(-n3cccc3)sc(C)c2C)c(C)c1 (centres undefined)	-10.8	
CCc1ccccc1OCCSc1nc(-c2cccs2)nc2cc(=O)[nH]n12		3.16 µM (active)
Cc1nn(C)cc1C(=O)NNC(=S)Nc1ccc(Cl)cc1	-0.36	
Cc1csc(NC(=O)c2ccc(-c3ccc(Cl)cc3Cl)o2)n1		10 µM (active)
Cc1nnc(SCC(=O)N/N=C/c2cn(-c3ccccc3)nc2-c2ccc(F)cc2)n1-c1ccccc1	-3.1	
Cc1cc(C(=O)COC(=O)CNC(=O)c2ccc(F)cc2)c(C)n1Cc1ccco1		15.8 µM (active)
O=C(CSc1nc2ccccc2o1)N1CCN(c2ccccc2)CC1	-4.7	
O=c1cnc2cnc(Nc3ccccc3)nc2n1Cc1ccc(F)cc1		20 µM (active)
CCCN1C(=O)C(O)(CC(=O)c2ccc(CC)cc2)c2cc(Br)ccc21 (centres undefined)	2.6	
O=C(C(=O)N1CCc2ccccc2C1)N1CCc2ccccc2C1	-0.495	
COc1ccccc1NC(=O)CCC(=O)N1CC(C)Oc2ccc(C)cc21 (centres undefined)	-1.12	
COc1ccc(Nc2cc(=O)oc3ccccc23)cc1	-23.8	
CC(=O)c1ccc2c(ccc3ccccc32)c1	6.49	
COc1c(C)cccc1C(=O)Nc1cc(Cl)ccc1N1CCOCC1	-1.36	
Cc1sc(NC(=S)NC(=O)c2cccs2)nc1-c1ccc(CC(C)C)cc1		10 µM (active)

From PubChem BioAssay AID1476 (National Center for Advancing Translational Sciences (NCATS), 2009)
